The term inhibition denotes the drop in the measured response relative to a control, in per cent.

Drawing on ChEMBL document CHEMBL3433997, “St. Jude Leishmania screening dataset” (2016), this text covers inhibition for 17 molecules.

Common to all, as to type: functional
The target of test [1] is Solute carrier family 2, facilitated glucose transporter member 1 (Homo sapiens) (UniProt P11166). The test is described as follows: ST_JUDE_LEISH: Cytotoxicity at 2uM final concentration against transgenic Leishmania Mexicana promastigotes LmGLUT1 that are glucose transport deficient and complemented with the human glucose transporter GLUT1. Activity is measured by DNA content using SYBR green in vitro.

The target of test [2] is Hexose transporter 1 (Plasmodium falciparum) (UniProt O97467). The test is described as follows: ST_JUDE_LEISH: Cytotoxicity at 2uM final concentration against transgenic Leishmania Mexicana promastigotes LmPfHT that are glucose transport deficient and complemented with the Plasmodium falciparum hexose transporter. Activity is measured by DNA content using SYBR green in vitro.

Test [3] addresses Glucose transporter (Leishmania mexicana) (UniProt O61059). The test is described as follows: ST_JUDE_LEISH: Cytotoxicity at 2uM final concentration against transgenic Leishmania Mexicana promastigotes LmGT2 that are glucose transport deficient and complemented with the L. Mexicana glucose transporter 2. Activity is measured by DNA content using SYBR green in vitro.

Sequence of Solute carrier family 2, facilitated glucose transporter member 1 (Homo sapiens) (P11166 whole entry): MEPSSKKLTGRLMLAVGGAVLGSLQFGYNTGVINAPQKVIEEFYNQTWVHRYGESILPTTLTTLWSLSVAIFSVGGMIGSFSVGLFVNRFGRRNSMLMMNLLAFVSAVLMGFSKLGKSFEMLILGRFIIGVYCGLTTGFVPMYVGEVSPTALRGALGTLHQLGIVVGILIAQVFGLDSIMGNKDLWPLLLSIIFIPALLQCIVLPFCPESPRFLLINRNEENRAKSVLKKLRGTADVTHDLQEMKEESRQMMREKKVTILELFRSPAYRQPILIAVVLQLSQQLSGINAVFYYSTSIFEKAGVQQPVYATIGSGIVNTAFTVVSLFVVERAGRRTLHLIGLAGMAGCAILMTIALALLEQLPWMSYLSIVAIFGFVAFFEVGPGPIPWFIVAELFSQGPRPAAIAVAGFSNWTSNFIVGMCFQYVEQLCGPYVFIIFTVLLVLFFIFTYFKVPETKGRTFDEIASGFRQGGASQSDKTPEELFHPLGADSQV

With `CC(=O)Nc1cccc(CNCc2ccc(-c3cnc(N4CCCC(C)(C)C4)nc3)cc2)c1`, the inhibition in test [1] was -2.79%; in test [2], 3.36%; in test [3], 0.65%.

In the case of `O=C(Nc1ccc(Cl)cc1)OCCn1nnnc1C(c1ccc(Cl)cc1)N1CCOCC1` (stereo unspecified), the inhibition in test [1] was 2.79%; in test [2] it was 0.7%; in test [3], 2.38%.

`COc1ccc(S(=O)(=O)NCCC2CCN(CCCCCNC(=O)C=Cc3ccc(Cl)c(Cl)c3)CC2)cc1`: the results for the inhibition in test [1], in test [2] and in test [3] were 2.06%, 2.12% and 1.49%, respectively.

Turning to `CCNc1cc(C(=O)N[C@@H](Cc2ccccc2)[C@H](O)CNCc2cc(C#N)ccc2OC)cc(N2CCCC2=O)c1`, the inhibition in test [1] came to 9.4%; in test [2] it was 9.23%; in test [3], 9.67%.

Consider `Nc1c2ccccc2nc2ccc(Cl)cc12`, for which the results for the inhibition in test [1], in test [2] and in test [3] were 14.6%, 16.4% and 9.04%, respectively.

`COc1ccc(O)c(Cc2cnc3nc(N)[nH]c(=O)c3c2C)c1`: the inhibition in test [1] was determined as 1.02%; in test [2], 0.5%; in test [3], 4.01%.

In the case of `COc1cccc(NC(=O)c2nc(N3CCN(c4ccncc4)CC3)ccc2Cl)c1`, the inhibition is -1.23% in test [1], 1.65% in test [2] and 0.29% in test [3].

In the case of `CCN(CC)CC(O)Cc1c2ccc([N+](=O)[O-])cc2nc2cc(OC)c(OC)cc12` (stereo unspecified), the inhibition in test [1] was 0.42%; in test [2] it was 1.89%; in test [3], -1.11%.

Turning to `Cc1ncc(CN2CCC(C(=O)Nc3ccc(-c4nc5ccccc5o4)cc3)CC2)s1`, the inhibition in test [1] is -2.13%; in test [2], -3.66%; in test [3], -0.97%.

Take `O=S(=O)(NCCN1CCCC1)c1ccc(-c2ccc(CNC3Cc4ccccc4C3)cc2)cc1F`: the values for the inhibition in test [1], in test [2] and in test [3] were 6.55%, 13.9% and 5.36%, respectively.

In the case of `COc1ccc2ncc(F)c([C@H](O)CN3CCC(NCc4cc5c(cn4)OCCO5)CC3)c2c1`, the inhibition in test [1] was 6.21%; in test [2] it was 6.52%; in test [3] it was 2.51%.

`N=C(N)Nc1nc(-c2cccc(NC(=O)CCCCCCCON3C(N)=NC(N)=NC34CCCCC4)c2)cs1`: the inhibition in test [1] stood at 2.45%; in test [2], 4.13%; in test [3], 3.75%.

Regarding `CCCN1CCN(Cc2ccc(C(=O)Nc3ccc(Cl)cc3)cc2)CC1`, the inhibition in test [1] came out at 5.31%; in test [2] it was 4.24%; in test [3], 4.34%.

Regarding `O=C(Nc1ccc(Cl)cc1)c1cc(Cl)ccc1NC(=O)C1(c2ccc(Cl)cc2)CCCC1`, the values for the inhibition in test [1], in test [2] and in test [3] were -0.07%, 2.74% and 1.43%, respectively.

`COc1ccccc1C1CN(CCNC(=O)c2nc(C)c[nH]2)Cc2ccccc2O1` (stereo unspecified): the inhibition in test [1] came to 0.43%; in test [2] it was 2.02%; in test [3], 5.66%.

Regarding `Oc1ccc2ccccc2c1C=NNc1nc(=Nc2ccccc2)nc(N2CCOCC2)[nH]1`, the inhibition in test [1] is 4.21%; in test [2], 3.72%; in test [3], 0.2%.

For the molecule `CS(=O)(=O)c1ccc(-c2nc(NCC3CCCCC3)cc(C(F)(F)F)n2)cc1`, the inhibition is -0.02% in test [1], 1.77% in test [2] and 0.16% in test [3].
